KLK7 zymogen act – activates the human kallikrein-7 zymogen; AID 652039; purified proKLK7, EDANS-DABCYL substrate fluorescence; 100% is mature enzyme control, 0% vehicle; activation, % at 7 µM; 0.9% of 370,000 active;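 active = activation above the mean of all tested compounds plus 3 SD, computed per campaign excluding outliers beyond control limits, cut at about 13% in these data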
AHR activator – activators of human aryl hydrocarbon receptor | AHR-responsive luciferase reporter cells, luminescence | activation, % at 5 µM | AID 2796 | P35869 | 2.5% of 320,000 active; in the data active = activation above about 47%
rCAG binder – r(CAG) repeat RNA binding. TO-PRO-1 dye displacement fluorescence. AID 651821. inhibition, % at 3 µM. 1.3% of 370,000 active;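 active = inhibition above the plate cutoff, the mean of all test compounds on that plate plus 3 SD, cut at about 35% in these data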;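 note: higher means more dye released from RNA so lower well fluorescence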
ADAM17 inh – inhibitors of human ADAM17. recombinant ADAM17, EDANS/DABCYL FRET peptide cleavage. 0.83% of 370,000 active. inhibition, % at 6.95 µM. P78536;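 active = inhibition above the mean of compounds lying between control limits plus 3 SD, set per campaign, cut at about 8.5% in these data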
NR3A LBD binder – modulators (binders) of human NR3A ligand-binding domain; 2.5% of 340,000 active; Tm shift relative to glycine control, % at 25 µM; NR3A LBD differential scanning fluorimetry, Tm shift; 0% = protein alone, 100% = glycine-bound protein;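 active = melting temperature shift of at least 10% of the positive control shift, at one fixed dose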
ADAM10 inh – ADAM10 inhibition, QFRET primary screen; O14672; recombinant ADAM10, EDANS/DABCYL FRET peptide cleavage, 3 h; inhibition, % at 7 µM; 0.62% of 370,000 active; AID 720582;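 active = inhibition above a per-campaign cutoff equal to the mean of compounds falling between control-based bounds plus 3 SD, cut at about 20% in these data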
Target sequence (O14672 214-748 limits assumed): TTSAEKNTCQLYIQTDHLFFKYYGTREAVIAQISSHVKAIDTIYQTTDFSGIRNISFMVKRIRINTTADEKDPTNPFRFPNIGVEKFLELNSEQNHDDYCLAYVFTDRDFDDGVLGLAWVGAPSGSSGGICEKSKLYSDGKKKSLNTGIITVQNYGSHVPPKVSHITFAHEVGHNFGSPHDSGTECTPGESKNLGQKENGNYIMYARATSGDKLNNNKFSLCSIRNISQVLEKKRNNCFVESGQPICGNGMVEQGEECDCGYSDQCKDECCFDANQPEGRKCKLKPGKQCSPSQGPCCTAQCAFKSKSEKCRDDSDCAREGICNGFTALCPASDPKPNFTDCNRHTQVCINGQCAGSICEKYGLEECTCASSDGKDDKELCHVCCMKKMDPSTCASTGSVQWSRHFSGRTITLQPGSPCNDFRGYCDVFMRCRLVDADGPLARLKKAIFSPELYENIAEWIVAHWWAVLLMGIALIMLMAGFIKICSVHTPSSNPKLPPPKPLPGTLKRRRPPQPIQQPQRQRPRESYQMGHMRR
A number is an active result; i = inactive; nt = no result given. This is a sample that favours compounds with a hit; in the whole collection about 7% have one here.

SMILES	KLK7 zymogen act	AHR activator	rCAG binder	ADAM17 inh	NR3A LBD binder	ADAM10 inh
O=C1[C@H](Cc2ccccc2)NCCCC[C@H](c2ccc(Cl)cc2)N1Cc1ccccc1	i	nt	i	i	10	i
COc1ccc(OCC(=O)NNc2nc3ccccc3s2)cc1	i	i	i	i	i	i
C/C(=N/NC(=O)c1cccc(N2CCCC2=O)c1)c1ccncc1	i	i	i	i	i	i
O=C(Nc1ccc(Cl)c(Cl)c1)Nc1cc(C(=O)NC2CC2)ccc1Cl	nt	74	nt	nt	nt	nt
CCOC(=O)c1c(NC(=O)Cn2nnc3ccccc32)sc2c1CCC(C)C2 (configuration not stated)	i	63	i	i	i	i
COc1ccccc1-n1c(SCC(=O)Nc2cc(C)on2)nc2c([nH]c3ccccc32)c1=O	i	67.6	i	i	i	i
CCC(=O)Nc1ccc(Cl)c(NC(=S)NC(=O)COc2ccc(Cl)cc2)c1	i	i	i	i	26	i
O=C(Cc1ccccc1[N+](=O)[O-])NNC(=O)Nc1ccc2c(c1)OCO2	i	i	i	i	i	i
CCNC(=S)N(Cc1ccc(OC)cc1)C1CC(=O)N(c2ccc(OCC)cc2)C1=O (configuration not stated)	i	i	i	i	17.8	i
N#Cc1cc2c(=O)n3ccccc3nc2n(Cc2cccnc2)c1=O	i	i	i	i	i	i
Cc1nc2ccccc2c2oc(C(=O)NC3CC3)cc12	i	65.0	i	i	i	i
O=C1CCc2cc(S(=O)(=O)N3CCN(c4ccccc4Cl)CC3)ccc2N1	i	nt	i	i	nt	i
CC(NC(=O)c1cc2cc(F)ccc2[nH]1)c1ccccc1 (configuration not stated)	i	53	i	i	i	i
Oc1ccc2ccccc2c1CNc1ccc(Br)cc1	i	i	i	i	14.9	i
CCCc1nn(C)c(C(=O)Nc2ccc(CC)cc2)c1Cl	nt	i	nt	nt	i	nt
CC(C)N1CCCCC(NC(=O)c2cccc(F)c2)C1=O (configuration not stated)	i	nt	i	i	nt	i
Cc1ccsc1/C=N/n1c(-c2ccncc2)n[nH]c1=S	i	i	i	i	i	i
CCc1ccccc1NC(=O)NCc1ccc2c(c1)OCO2	i	68.4	i	i	i	i
COC(=O)c1c(C)[nH]c(C(=O)COC(=O)CCc2ccc(OC)c(OC)c2)c1C	i	nt	i	i	nt	i
COc1ccccc1N=Nc1ccc(O)c2ncccc12	i	51	i	i	i	i
CC1CCCN(Cc2c(O)ccc3c(=O)c(-c4ccc(Cl)cc4)coc23)C1 (configuration not stated)	i	nt	i	i	i	i
CCOc1ccccc1NC(=O)NCc1cccnc1	i	84	i	i	i	i
COc1cccc(-c2ccc(NC(=O)C3CCCN(Cc4cccc(C)n4)C3)cc2)c1 (configuration not stated)	i	nt	i	i	nt	i
CC(Cc1ccc(O)c(O)c1)C(C)Cc1ccc(O)c(O)c1 (configuration not stated)	nt	i	nt	nt	24	nt
O=C(Nc1ccc(Cl)c(Cl)c1)C1CC(=O)N(c2ccc(Br)cc2)C1 (configuration not stated)	i	i	i	i	28	i
SMILES	KLK7 zymogen act	AHR activator	rCAG binder	ADAM17 inh	NR3A LBD binder	ADAM10 inh
CC(C)(C)c1ccc(/C=C/C(=O)NC2=NCCS2)cc1	i	i	i	i	12	i
CCc1ccc(C(=O)CSc2n[nH]c(C)n2)cc1	i	56	i	i	i	i
c1ccc(-c2c[nH]c3cccc(-c4cc5ccccc5o4)c23)cc1	i	nt	i	i	nt	i
COc1ccc(S(=O)(=O)Nc2ccc(Cc3ccncc3)cc2)cc1OC	i	i	i	i	i	i
COc1cc(/C=C2\SC(=S)N(NS(=O)(=O)c3ccc(C)cc3)C2=O)cc(OC)c1OC	i	i	i	i	i	i
O=C1NN(c2ccccc2)C(=O)/C1=C/c1ccc(-c2ccc(C(=O)O)cc2)o1	i	i	i	i	i	i
COc1ccc(Cl)cc1NC(=S)N(Cc1ccccc1C)CC1CCC(C(=O)O)CC1 (configuration not stated)	i	i	45	i	i	i
COc1ccc(CNC(=O)O[C@H]2CC[C@@]34CCCN3C(=O)CCC[C@H]4C2)cc1	nt	nt	nt	i	nt	i
CN(C)CCN(C(=O)c1ccc(C(=O)c2ccccc2)cc1)c1nc2cc3c(cc2s1)OCCO3	i	i	i	i	i	i
